Test [1] can be described thus: viability loss with induced miR-34 in A549 – imaging, A549 dox-inducible miR-34, nuclei and caspase counts, primary screen (AID 1347080). The settings on record: A549 miR-34 inducible, Hoechst nuclei count, 48 h.
Test [2] in a line: galactose survival enhancers in mitochondrial complex I cybrids – cell-based, galactose medium, ATP luminescence, primary screen (AID 1645843;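 active = z-score of at least 1.8 in each of two replicates, scored against plate mean and spread of sample wells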;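 note: positive z means more ATP and so rescue of galactose-driven cybrid death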). The settings on record: complex I mutant cybrid cells, 72 h, stronger effect = higher value.
The target in test [3] is ATP-dependent translocase ABCB1 (Homo sapiens) (UniProt P08183). Kind of test: P-glycoprotein substrate transport blockade – cell-based (AID 377; in the data active = fluorescence slope change above about 50%). The settings on record: MDR1-expressing cells, fluorescent substrate accumulation slope; stronger effect = higher value; concentration not given here.
ATP-dependent translocase ABCB1 (Homo sapiens), sequence (P08183 whole entry, looked up): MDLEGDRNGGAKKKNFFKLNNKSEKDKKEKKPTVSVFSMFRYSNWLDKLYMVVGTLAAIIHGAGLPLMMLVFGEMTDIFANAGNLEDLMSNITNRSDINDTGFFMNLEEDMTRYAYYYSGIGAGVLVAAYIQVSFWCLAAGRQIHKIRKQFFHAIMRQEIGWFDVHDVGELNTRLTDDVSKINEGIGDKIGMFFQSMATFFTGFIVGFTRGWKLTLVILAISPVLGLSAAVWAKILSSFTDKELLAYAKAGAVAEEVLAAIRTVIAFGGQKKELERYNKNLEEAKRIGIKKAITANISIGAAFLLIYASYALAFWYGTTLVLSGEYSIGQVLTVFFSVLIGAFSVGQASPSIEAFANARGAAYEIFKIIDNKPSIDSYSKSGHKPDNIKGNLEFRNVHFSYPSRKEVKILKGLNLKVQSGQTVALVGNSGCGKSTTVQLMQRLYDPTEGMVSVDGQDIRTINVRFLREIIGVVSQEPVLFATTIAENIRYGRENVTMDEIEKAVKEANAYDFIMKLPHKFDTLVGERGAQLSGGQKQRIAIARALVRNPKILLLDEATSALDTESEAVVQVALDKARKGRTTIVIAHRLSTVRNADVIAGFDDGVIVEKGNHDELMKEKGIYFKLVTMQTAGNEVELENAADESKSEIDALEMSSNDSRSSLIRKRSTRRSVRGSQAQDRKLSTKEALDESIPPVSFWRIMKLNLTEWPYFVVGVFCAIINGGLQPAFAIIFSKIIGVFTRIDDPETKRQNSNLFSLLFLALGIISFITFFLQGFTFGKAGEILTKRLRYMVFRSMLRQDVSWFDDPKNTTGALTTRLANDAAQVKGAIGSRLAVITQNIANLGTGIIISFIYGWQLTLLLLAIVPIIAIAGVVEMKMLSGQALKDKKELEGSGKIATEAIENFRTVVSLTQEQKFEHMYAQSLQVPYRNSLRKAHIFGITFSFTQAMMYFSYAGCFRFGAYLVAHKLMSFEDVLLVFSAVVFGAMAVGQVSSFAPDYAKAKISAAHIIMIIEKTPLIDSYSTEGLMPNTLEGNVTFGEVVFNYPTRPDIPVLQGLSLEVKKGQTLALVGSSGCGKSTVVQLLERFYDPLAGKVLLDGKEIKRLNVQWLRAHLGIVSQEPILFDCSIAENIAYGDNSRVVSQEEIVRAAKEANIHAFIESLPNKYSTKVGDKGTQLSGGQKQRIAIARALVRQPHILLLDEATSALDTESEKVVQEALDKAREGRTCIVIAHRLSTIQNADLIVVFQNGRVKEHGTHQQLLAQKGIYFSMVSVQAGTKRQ
Test [4] can be described thus: compounds altering viability of human ES cells (AID 493140; call rule not given here;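 note: cells exposed to compounds for four days before counting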). The note with it: human embryonic stem cell survival screen; stronger effect = higher value.
A short description of test [5]: P. berghei load reduction in hepatocytes – cell-based, HepG2, luciferase luminescence, HepG2 viability, primary screen (AID 624349; in the data active = parasite load remaining mostly below about 12%, no sharp cut-off; inactive = mostly above about 10%;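 note: 100% = mean of DMSO negative control wells on the same plate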). The settings on record: P. berghei liver stage in HepG2, luciferase luminescence, concentration not given here; parasite load remaining: stronger effect = lower value; viability: measured here: HepG2 viability without parasites.
[6] abbreviates: measured here: relative caspase fold change +Dox/-Dox.
Setting [7] is: measured here: total cells with miR-34 induction, stronger effect = lower value.
Where [8] appears, read: measured here: total cells without miR-34 induction.
The mark [9] stands for this setting: stronger effect = lower value, cell number ratio, induced over uninduced.

“And” between values parts separate entries of the source, which are not always exact repeats. Equal entries are not always repeated. Inconclusive results are not listed. The source made the active and inactive calls.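 Rule for the calls, unless noted: active = compounds whose cell count with miR-34 switched on is under 0.7 times the count with it off; inactive = the rest.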

Consider `Oc1ccc2c3c1OC1c4[nH]c5ccccc5c4C[C@@]4(O)C(C2)N(CC2CC2)CC[C@]314` (stereo partly specified), for which the fold change is 0.943 (inactive) in test [1] (stronger effect = lower value) and 1.78 in test [1] (setting [6]). Also, the cell count in test [1] (setting [7]) amounted to 8150; in test [1] (setting [8]), 8650. Further, the z-score in test [2] is -0.925 (inactive).
Regarding `CC(C)C[C@H]1C(=O)N2CCC[C@H]2[C@]2(O)O[C@](NC(=O)[C@@H]3C=C4c5cccc6[nH]cc(c56)C[C@H]4N(C)C3)(C(C)C)C(=O)N12`, in test [3], the fluorescence slope change is 95.9% (active). In addition, in test [4], the survival is 9.42 (inactive). For the same compound, in test [5], the parasite load remaining was 59.7% (inactive). The compound also had a viability in test [5] of 94.6%. In addition, the fold change in test [1] (stronger effect = lower value) was 0.917 (inactive); in test [1] (setting [6]), 1.12. Moreover, the cell count in test [1] (setting [7]) is 7540; in test [1] (setting [8]), 8220.
Consider `CCCCC/C=C\C/C=C\C/C=C\C/C=C\CCCC(=O)NCCc1ccc(O)c(O)c1`, for which, in test [4], the survival was 69.6 (inactive). In addition, the figures for the fold change in test [1] (setting [9]) and in test [1] (setting [6]) were 0.953 (inactive) and 1.09, respectively. For the same compound, the cell count was determined as 5250 in test [1] (setting [7]) and 5510 in test [1] (setting [8]).
In the case of `CN1CCC(c2ccc(F)cc2)C(COc2ccc3c(c2)OCO3)C1` (stereo unspecified), the fold change in test [1] (setting [9]) is 0.906 (inactive); in test [1] (setting [6]), 1.59. Besides, the cell count was found to be 7350 in test [1] (setting [7]) and 8110 in test [1] (setting [8]). Besides, the z-score in test [2] was -1.4 (inactive).
Take `C[C@]12CC3SC3C[C@@H]1CC[C@@H]1[C@@H]2CC[C@]2(C)[C@@H](O)CC[C@@H]12` (stereo partly specified): the survival in test [4] is 17.5 (inactive). Further, the parasite load remaining in test [5] was 87.8% (inactive). In test [5], this compound had a viability of 72.9%. Also, the fold change is 0.913 (inactive) in test [1] (stronger effect = lower value) and 0.52 in test [1] (setting [6]). For the same compound, the cell count in test [1] (setting [7]) came to 9130; in test [1] (setting [8]), 10000.
In the case of `C[C@]12CCC(=O)CC1CCC1C2CC[C@@]2(C)C1CC[C@]2(C)O` (stereo partly specified), the fold change in test [1] (stronger effect = lower value) was 0.938 (inactive); in test [1] (setting [6]), 1.8. Moreover, the cell count in test [1] (setting [7]) worked out at 9370; in test [1] (setting [8]), 9990. In addition, the z-score in test [2] is -0.195 (inactive).
Regarding `CNCC(O)c1ccc(O)c(OC)c1` (stereo unspecified), the fluorescence slope change in test [3] is 189% (active). In test [4], the survival is 30.2 (inactive). For the same compound, in test [5], the parasite load remaining was 40.2% (inactive) and 98.3% (inactive). Moreover, the viability in test [5] was 47.9% and 90.3%. In addition, the fold change in test [1] (setting [9]) is 0.905 (inactive); in test [1] (setting [6]), 1.46. Also, the cell count in test [1] (setting [7]) was determined as 8830; in test [1] (setting [8]), 9760.
For `Nc1cc2c(ncn2CCOCP(=O)(O)O)c(=O)[nH]1`, the fold change is 1.06 (inactive) in test [1] (stronger effect = lower value) and 1.02 in test [1] (setting [6]). The cell count was determined as 3380 in test [1] (setting [7]) and 3200 in test [1] (setting [8]). Also, in test [2], the z-score is -0.655 (inactive).
For the compound `COc1ccc2[nH]c3c(c2c1)CCN=C3C`, the fluorescence slope change in test [3] is 83.4% (active). Moreover, the survival in test [4] is 10.2 (inactive). In addition, the parasite load remaining in test [5] was 105% (inactive) and 62.3% (inactive). In test [5], the viability is 98.5% and 75.1%. For the same compound, the fold change is 0.83 (inactive) in test [1] (stronger effect = lower value) and 1.33 in test [1] (setting [6]). In addition, the cell count in test [1] (setting [7]) came to 7960; in test [1] (setting [8]) it was 9590.
In the case of `CN1CC[C@@]23CCCCC2C1Cc1ccc(O)cc13` (stereo partly specified), the values for the fold change in test [1] (stronger effect = lower value) and in test [1] (setting [6]) were 0.886 (inactive) and 1.9, respectively. Further, the figures for the cell count in test [1] (setting [7]) and in test [1] (setting [8]) were 9070 and 10200, respectively. Besides, the z-score in test [2] is 0.545 (inactive).
Regarding `CCC1C=CC=CCC(C)C(O)C(C)C(=O)C(C)C(O)C(C)C(=O)C(C)C(O)C(C)C=CC(=O)OC2C(C)C(CC1)O[C@@]1(CCC(C)C(CC(C)O)O1)C2C` (stereo partly specified), the fold change in test [1] (setting [9]) was 1.03 (inactive); in test [1] (setting [6]) it was 1.64. In addition, the cell count in test [1] (setting [7]) was found to be 7130; in test [1] (setting [8]), 6920. Besides, the z-score in test [2] was -0.03 (inactive).
Consider `CCCCCCCCCCCCCCCCOC[C@@H](O)COP(=O)([O-])OCC[N+](C)(C)C`, for which the survival in test [4] was 114 (inactive). The fold change is 0.982 (inactive) and 0.938 (inactive) in test [1] (stronger effect = lower value); 1.56 and 0.831 in test [1] (setting [6]). Also, the cell count is 5950 and 5610 in test [1] (setting [7]); 6060 and 5980 in test [1] (setting [8]).

The record behind these values is PubChem BioAssay.
